Results: ChEMBL document CHEMBL4513216, “Probing the Open Global Health Chemical Diversity Library for Multistage-Active Starting Points for Next-Generation Antimalarials” (ACS Infect Dis, 2020)
About 8,600 (12%) of roughly 69,000 compounds showed an effect of 50% or more. This excerpt belongs to a sample that is enriched for strong results.

These compounds were tested on Plasmodium berghei (assay: Screen against P. berghei liver stage (PbLuc), transformed with Luciferase, at 10uM). Settings: tested at 10 uM.
Format: functional, HepG2

SMILES | INHIBITION [%]
CC(C)N(CCCNC(=O)C1CC1)S(C)(=O)=O | 5.91
CC(C)(CO)CNC(=O)c1cc(-c2cc[nH]n2)n2ccccc12 | 41.2
Brc1cc(CNCc2nnc3n2CCC3)cs1 | 13.9
O=C(NC1CCC1)[C@@H]1C[C@@H]2CCN(Cc3ccncc3)C[C@H]2O1 | 32.7
Cc1cc(N2CCC(c3n[nH]c4nccnc34)C2)ncn1 (stereo not drawn) | -4.51
CC(=O)Nc1ccc(SCC(O)COCc2ccco2)cc1 (stereo not drawn) | 26.9
O=C(Cc1ccccc1)NCc1ccc(-c2ccccc2C(=O)O)cn1 | 50.3
Cc1ccc(C)n1-c1c(C(=O)NCC(C)Cn2cccn2)cnn1C (stereo not drawn) | 5.36
c1csc(N2CCN(c3ncnc4sccc34)CC2)n1 | 38.5
CNC(=O)[C@@H](c1ccccc1)N1CCC[C@H]1C(=O)NCc1ccccn1 | 34.6
Cc1cc(=O)n(C)cc1NC(=O)Cc1ccc(C(F)(F)F)cc1 | 11.7
Cc1cc(CC(C)Nc2ncnc3cccc(F)c23)[nH]n1 (stereo not drawn) | 19.3
Cc1nc2c(c(NCCc3nccs3)n1)CCN(CC1CC1)CC2 | 64.1
CNc1cc(C)nc(NCc2cc(C)cc3c(C)c(C)[nH]c23)n1 | 76.7
Cc1ccc(CN2CCCC3(CCCC(=O)N3)C2)s1 (stereo not drawn) | 21.1
O=C1CCCCCN1Cc1nc(C2(c3ccc(F)cc3)CCOC2)no1 (stereo not drawn) | -26.8
CCC(=O)N1CCN(C)C(=O)C(Cc2ccccc2-c2cccs2)C1 (stereo not drawn) | 22
Cn1cc(N2C[C@@H]3CN(Cc4ccoc4)C[C@@H]3C2=O)cn1 | -75
CCc1noc(C(C)N2CCC(N3CCCCC3)CC2)n1 (stereo not drawn) | 44.1
Cc1cc(NC2CCC(=O)N(C)C2)n2nccc2n1 (stereo not drawn) | -41.8
CN(C1CCN(C(=O)NCCc2ccc(F)cc2F)CC1)S(C)(=O)=O | 39.7
CC(Cc1ccco1)NC(=O)CCn1cccn1 (stereo not drawn) | 38.6
COCCS(=O)(=O)Cc1csc(NC(C)=O)n1 | 21.8
Cc1cs/c(=N\C(=O)Cn2nc(N3CCC(C)CC3)ccc2=O)[nH]1 | -6.73
CO[C@H]1CN(Cc2ccccc2F)[C@@H]2CCCO[C@H]12 | 68.8
CN1CC[C@H](N(C)Cc2ccccc2)C[C@H](O)C1 | 18.4
Cc1cnn(CC2CN(Cc3nc(C)c4ccccc4n3)CCO2)c1 (stereo not drawn) | 35.3

SMILES | INHIBITION [%]
CC(C)(C)[S+]([O-])CCNC(=O)c1csc(NC2CC2)n1 (stereo not drawn) | -12.1
Cc1ccoc1C(=O)N(CCN(C)C)Cc1ccccn1 | -31.4
Cc1n[nH]c(CN2CCN(Cc3ccccc3)[C@@H]3CS(=O)(=O)C[C@@H]32)n1 | 18.9
CC(C)CNC(=O)[C@H]1CCS(=O)(=O)[C@@H]2CN(Cc3cccnc3)C[C@H]12 | 12.5
N#Cc1nc(COc2ccc3c(c2)OCO3)oc1NC1CCCCC1 | 72.1
COC1COC2(CCN(c3ccc(C#N)cc3)CC2)C1 (stereo not drawn) | -36.5
COCCCNC(=O)Cc1cc(-c2ccc3c(c2)OCO3)on1 | 65.7
Cc1nc2ccc(C(=O)N3CCn4c(C)nnc4C3)cc2nc1C | 1.56
CCN(CC)C(=O)CSc1nc2cc(C)nc-2c(O)n1Cc1ccco1 | 26.7
O=C(c1cccc(Cn2ccnc2)c1)N1CCCC(n2cccn2)C1 (stereo not drawn) | 56.55
CC(O)CN1CCN(C(=O)CCOC(C)C)CC1 (stereo not drawn) | 8.05
CCC(=O)N1CCN(C(=O)c2cn3ccsc3n2)[C@H]2CS(=O)(=O)C[C@H]21 | 14.9
COCCN1CCc2nc(SCc3ccc(F)cc3)[nH]c(=O)c2C1 | 56.3
CC1COCCN1C(=O)NCCn1ccnc1 (stereo not drawn) | -3.94
CC1N(CC2CC2)C(=O)COC12CCN(C(=O)c1ccncc1)CC2 (stereo not drawn) | 48.2
Cc1cc(C)n(CC2CCCN2C(=O)CCc2nccs2)n1 (stereo not drawn) | 31.1
CC(C)C1CN(S(C)(=O)=O)CCCN1Cc1ccc(F)cc1 (stereo not drawn) | 24.3
Cc1cc2nccc(C3CCCN(C(=O)c4cnccn4)C3)n2n1 (stereo not drawn) | 33.2
CCN(C)C[C@@H]1CN(Cc2cccc(Cl)c2)C[C@@H]1CO | 43.3
Cc1ccc(Cc2cnc(C3CCNCC3)cn2)cc1 | 13.5
CCNC(=O)[C@@H]1C[C@H](N)CN1C1CCN(c2ccccc2OC)CC1 | 55.4
CCn1ccnc1CN(C)C(C(=O)O)c1ccc(C(C)(C)C#N)cc1 (stereo not drawn) | 42.8
c1cnc(N2CCOCC3(CCCN(CC4CCOCC4)C3)C2)nc1 (stereo not drawn) | -4.88
COc1cc(N2C[C@H]3CCC[C@@H](CN4CCCC4)[C@H]3C2)ncn1 | 76.5
O=C(C1CCOC1)N1Cc2ccccc2OC2(CCOCC2)C1 (stereo not drawn) | 12.8
CC(=O)N1CCCC1c1nc(C)cc(-c2ccc(F)cc2)n1 (stereo not drawn) | 48.4
